Screening data as filed in PubChem.
D2 ag-1 = agonists of human D2 dopamine receptor; AID 485358; HEK293 T-REx D2 cells, calcium flux agonist mode; activation, % at 2 µM; 340,000 tested, 0.53% active;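 active = activation over 3 SD above normal in the single-dose calcium agonist read, cut at about 30% in these data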; note: 0% is about no effect
Target sequence (P14416 whole entry, looked up): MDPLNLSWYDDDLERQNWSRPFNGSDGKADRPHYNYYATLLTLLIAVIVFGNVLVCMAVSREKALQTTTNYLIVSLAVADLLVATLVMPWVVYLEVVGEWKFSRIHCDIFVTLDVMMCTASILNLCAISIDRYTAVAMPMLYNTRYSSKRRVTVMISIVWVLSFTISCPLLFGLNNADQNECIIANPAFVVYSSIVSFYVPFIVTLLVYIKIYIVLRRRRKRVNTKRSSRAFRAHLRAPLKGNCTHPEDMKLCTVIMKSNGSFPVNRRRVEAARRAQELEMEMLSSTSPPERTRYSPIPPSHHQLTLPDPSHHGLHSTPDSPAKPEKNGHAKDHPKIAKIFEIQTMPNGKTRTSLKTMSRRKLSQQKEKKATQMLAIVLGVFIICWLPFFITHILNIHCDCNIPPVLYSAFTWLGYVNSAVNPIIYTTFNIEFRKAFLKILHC
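Tetracycline-induced HEK293 Trex cells with D2 receptor force-coupled to calcium signaling, plated overnight at 30 C and loaded with no-wash calcium dye. Calcium flux read kinetically for 180 s after compound addition; responses flag agonists.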
D2 antagonist = D2 dopamine receptor (human) antagonism | P14416 | HEK293 TREx D2 cells, calcium flux, dopamine EC80 | inhibition, % at 10 µM | 340,000 tested, 2% active | AID 485344; in the data active = inhibition above about 30%; inactive = below that, where a call was filed; note: 0% is about no effect
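Inhibition of EC80 dopamine-driven calcium flux, recorded kinetically, defines activity here; cells are a tetracycline-induced HEK293 T-REx line expressing force-coupled D2.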
D2 PAM-1 = positively modulates the human D2 dopamine receptor allosterically | P14416 | HEK293 T-REx D2, calcium flux, EC20 dopamine potentiation | potentiation, % at 10 µM | 340,000 tested, 0.34% active | AID 485347;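 active = potentiation over 3 SD above the plate norm, cut at about 30% in these data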; note: 0% is about no effect
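Calcium flux readout, no-wash dye, 1 read/s. Inducible HEK293 Trex D2 line, overnight 30 C. Compound alone 180 s (agonist flags), then EC20 dopamine, another 180 s to score potentiation.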
D2 ag-2 = agonists of human D2 dopamine receptor (beta-arrestin). 360,000 tested, 0.084% active. DiscoveRx PathHunter D2 beta-arrestin, luminescence, 90 min; 100% = 57 uM dopamine signal. P14416. activation, % (test concentration not listed); in the data active = activation above about 40%; inconclusive = between about 15% and that limit
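DiscoveRx PathHunter D2 beta-arrestin cells (2,100/well) attached overnight, then compound-stimulated 90 min at 37 C in HBSS/10 mM HEPES/0.1% Tween-20 buffer; beta-galactosidase complementation read by luminescence after 1 h at ambient temperature. Dopamine 57 uM final (EC100) as control.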
D2 PAM-2 = human D2 receptor positive allosteric modulation | P14416 | DiscoveRx D2 beta-arrestin cells, luminescence, 90 min; 100% = 57 uM dopamine signal | potentiation, % (concentration not given with the values) | 360,000 tested, 0.23% active; in the data active = potentiation above about 50%; inconclusive = mostly about 30% to 49%
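PathHunter D2 cells, attached overnight at 37 deg C, received compound in DMSO plus dopamine at EC20 (50 nM final) for 90 min at 37 deg C. Beta-arrestin recruitment was read as luminescence after 1 h with detection reagent at ambient temperature.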
* marks the source's active call; other numbers are inactive results; ? = inconclusive; . = no result shown. Most compounds without a hit are left out; they make up all but 2.4% or so of the library.

SMILES | D2 ag-1 | D2 antagonist | D2 PAM-1 | D2 ag-2 | D2 PAM-2
CCn1c(C(=O)NCc2ccccc2Br)cc2oc3ccccc3c21 | -1 | . | 12 | . | .
COc1ccc2c(n1)Sc1nc3ccccc3nc1N2 | 92* | 49* | -5 | 4 | 2
CC1CCC2(CC1)NC(=O)c1ccccc1O2 (centres undefined) | 1 | 2 | 32* | -3 | -2
Clc1cccc(CN2CCN(c3nc4nonc4nc3NC3CC3)CC2)c1 | 0 | 38* | 8 | -2 | -3
COc1ccc(CCNC(=O)CSc2nc3ccccc3o2)cc1 | -1 | 39* | 5 | -3 | 3
Cc1ccnc(NC(=O)CCCc2c[nH]c3ccccc23)c1 | -1 | -4 | 7 | -1 | 5
Cc1ccc(S(=O)(=O)Cc2ccc(C(=O)N3CCc4ccccc4C3)o2)cc1 | 0 | -16 | 58* | 1 | -10
COc1ccc(S(=O)(=O)c2c(C(=O)c3ccc(C)c(C)c3)cnc3ccc(C)cc23)cc1 | . | . | -6 | . | .
O=C(Nc1ccc2c(c1)C(=O)OC2)c1ccc(C(F)(F)F)cc1 | -1 | 34* | -15 | -3 | -15
CCn1cc([N+](=O)[O-])c(C(=O)Nc2ccc3c(c2)OCCO3)n1 | 1 | 69* | -13 | 4 | 10
CCOc1ccc(OCC(O)CN2CCc3ccccc3C2)cc1 (centres undefined) | 3 | 50* | -22 | -1 | -9
O=C(NCCc1ccccc1)c1cnc2sc(N3CCCCC3)nn2c1=O | 0 | . | -1 | . | .
CCC(C)NCCCOc1cc(Cl)ccc1Cl (centres undefined) | 1 | 80* | -23 | -3 | -38
COc1ccccc1C(=O)NCC(=O)N1CC=C(c2ccccc2)CC1 | -1 | 30* | -6 | 2 | -13
NC1=C(Cl)C(=O)c2ccccc2C1=O | . | . | . | 10 | 51*
N=C(N)SCc1nc2ccccn2c1Br | 0 | 2 | -3 | 0 | -22
CCOC(=O)Cc1csc(NC(=O)CN2CCN(CC)CC2)n1 | 0 | -5 | -1 | 2 | -5
COc1ccc(NC(=O)N2CCC(C(=O)c3ccc(F)cc3)CC2)cc1 | 0 | -15 | 8 | 1 | -15
Cc1ccc(CC(=O)NC2CCN(Cc3ccccc3)CC2)cc1 | 0 | -3 | -14 | -2 | -12
O=C(/C=C/c1ccccc1Cl)Nc1ccccc1 | -1 | -7 | -14 | 4 | -3
O=[N+]([O-])c1ccc(Cl)c(S(=O)(=O)Nc2cccc(-c3ccc(N4CCOCC4)nn3)c2)c1 | 1 | 34* | -5 | 3 | 17
COC(=O)Cn1c(CN2CCN(c3ccc(F)cc3)CC2)nc2c1c(=O)n(C)c(=O)n2C | 0 | 30* | -30 | -2 | -7
CCn1cc(/C=N/NC(=O)c2cc3c(ccc4ccccc43)o2)c2ccccc21 | 0 | -5 | 35* | 0 | ?
N/C(=N\OC(=O)c1ccc(Cl)c(Cl)c1)c1ccccn1 | 0 | -1 | -4 | 11 | 82*
CCc1cc(=O)oc2cc(C)cc(OCC(=O)NC(Cc3c[nH]c4ccc(O)cc34)C(=O)O)c12 (centres undefined) | 1 | 48* | -12 | 7 | 20
CC(C)CS(=O)(=O)c1oc(-c2ccc(F)cc2)nc1S(=O)(=O)c1ccccc1 | 5 | . | 8 | . | .
N#CC(C(=O)NC1CCCCC1)c1nc2ccccc2nc1N1CCOCC1 (centres undefined) | -1 | -1 | -2 | . | .
COc1ccccc1NC(=O)Nc1ccc(N2CCOCC2)cc1 | 0 | 4 | -23 | -2 | -4
Cc1ccc(-c2nc(S(=O)(=O)c3ccc(F)cc3)c(SCC(=O)NCC3CCCO3)o2)cc1 (centres undefined) | 1 | -7 | 36* | 0 | -3
COc1ccc(S(=O)(=O)N2CC(=O)Nc3ccccc32)cc1Cl | 0 | 5 | 60* | -4 | -1
